Measured values reported in PubChem BioAssay (NCI).
Compounds without any hit were thinned out: in the full panel of roughly 79,000, 15% have a hit. Cut-off read from the data, not from the text of the source: active = growth inhibition above about 70%; inactive = the rest.

Experiments:
[1] = NCI Yeast Anticancer Drug Screen. Data for the rad50 strain (AID 155);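 note: 0% = growth of vehicle-only cultures of the same strain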; conditions: S. cerevisiae rad50 strain growth inhibition; at 50.0 µM; hits give high values
Procedure, shortened: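 Vehicle-treated cultures provide the reference for the growth inhibition reported for compound-exposed, repair-deficient yeast.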

[2] = NCI Yeast Anticancer Drug Screen. Data for the mec2-1 strain (AID 157); conditions: S. cerevisiae mec2-1 strain, at 50.0 µM, hits give high values
Procedure, shortened: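 Compounds were applied to mec2-1 yeast cells. Their growth was then compared with that of vehicle-treated cultures to give growth inhibition.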

[3] = NCI Yeast Anticancer Drug Screen. Data for the sgs1 mgt1 strain (AID 161);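 note: 0% = growth of cultures given vehicle only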; conditions: S. cerevisiae sgs1 mgt1 strain, at 50.0 µM, hits give high values
Procedure, shortened: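 Yeast cells carrying a defined DNA-repair defect were exposed to test compounds. Growth inhibition was measured relative to vehicle-treated controls.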

[4] = NCI Yeast Anticancer Drug Screen. Data for the cln2 rad14 strain (AID 165);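 note: 0% = growth equal to vehicle treated cultures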; conditions: S. cerevisiae cln2 rad14 strain, at 50.0 µM, hits give high values
Procedure, shortened: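 Strain: cln2 rad14 yeast, altered in cell cycle control and DNA damage repair. Read-out: growth inhibition vs vehicle.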

[5] = NCI Yeast Anticancer Drug Screen. Data for the bub3 strain (AID 167); conditions: S. cerevisiae bub3 mutant strain, at 50.0 µM, hits give high values
Procedure, shortened: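 Mutant yeast screening strain plus compound; vehicle-treated cultures serve as the 0% inhibition reference.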

[6] = NCI Yeast Anticancer Drug Screen. Data for the mlh1 rad18 strain (AID 175); conditions: S. cerevisiae mlh1 rad18 strain growth inhibition; at 50.0 µM; hits give high values
Procedure, shortened: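 A repair-deficient yeast strain is exposed to test compound, and growth is scored relative to vehicle-treated controls.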

Measured: growth inhibition

CCOC(=O)c1c[nH]c2c(Cl)c(C)ccc2c1=O
inactive: [1] -40.1% | [2] -48.1% | [3] -17.6% | [4] -110% | [5] -30.1% | [6] -4.75%

COC(=O)C(=[N+]=[N-])C(=O)c1cccc([N+](=O)[O-])c1
inactive: [1] 11.1% | [2] 15.5% | [3] 5.75% | [4] 17.2% | [5] 3.2% | [6] 12.2%

CCOC(=O)c1ccc(N=Nc2ccc(N(CCC#N)CCC#N)cc2C)cc1
inactive: [1] -47.5% | [2] -50.6% | [3] -27.4% | [4] -4.4% | [5] -36.8% | [6] -24.5%

COC(=O)CC(c1ccc2c(c1)OCO2)N1CCOCC1 (stereo not drawn)
inactive: [1] -6.3% | [2] 31.3% | [3] 19.5% | [4] -6.1% | [5] 21.2% | [6] 42.9%

Cc1ccc2c(c1)CC1(C2=O)[C@H](c2ccccc2)C2C(=O)c3ccc(C)cc3C2[C@H]1c1ccccc1 (stereo partly drawn)
inactive: [1] -14.8% | [2] 13.5% | [3] -0.15% | [4] -11.1% | [5] 14.6% | [6] 9.5%

CCCCC1c2c([nH]c3ccccc23)C2C(=O)N(c3ccc(OC)cc3)C(=O)C2C1CCC (stereo not drawn)
inactive: [1] 9.75% | [2] -19.5% | [3] -14.6% | [4] -27.5% | [5] 1.6% | [6] -5.6%

Cc1[nH]c(=O)[nH]c(=O)c1-n1nnc2ccccc2c1=O
inactive: [1] 21.9% | [2] 12.8% | [3] 20.7% | [4] -7.05% | [5] 8.3% | [6] 6.8%

O=C(Nc1ccccc1O)c1ccc(Cl)c(Cl)c1
inactive: [1] -7.6% | [2] 32% | [3] 33.2% | [4] -23.2% | [5] 49% | [6] 36.2%

COc1ccc(OC)c(N=Nc2c(C)nc(N)nc2C)c1
inactive: [1] 11.3% | [2] 4.4% | [3] 7.85% | [4] -32.6% | [5] 19.6% | [6] 10.2%

CCCC(C(O)CC)[N+](=O)[O-] (stereo not drawn)
inactive: [1] 8.65% | [2] -16.1% | [3] 11.7% | [4] 5.35% | [5] -6.25% | [6] 21.6%

CCN(CC)Cc1cc(-n2cnc3c(=S)nc[nH]c32)ccc1O
inactive: [1] -3.15% | [2] -12.4% | [3] -8.8% | [4] 3.45% | [5] -5.65% | [6] -3.2%

COc1ccc(C(c2cc3c(cc2O)OCO3)N2CCN(C(c3cc4c(cc3O)OCO4)c3ccc(OC)cc3OC)CC2)c(OC)c1 (stereo not drawn)
inactive: [1] -15.1% | [2] 1.55% | [3] 30.2% | [4] 23.1% | [5] -11.9% | [6] 3.45%

CCCOS(=O)(=O)O
inactive: [1] -13.7% | [2] -15.1% | [3] 1.7% | [4] 7% | [5] 6.65% | [6] 15.2%

O=C1c2ccccc2C(=O)N1CNc1cccc(NCN2C(=O)c3ccccc3C2=O)c1
inactive: [1] -3.9% | [2] -11.7% | [3] -9.75% | [4] 16.1% | [5] 1.2% | [6] -2.15%

COc1ccc(NC(=S)NC(=O)c2ccccc2)cc1OC
inactive: [1] 31.8% | [2] 4.15% | [3] 21.9% | [4] 3% | [5] -1.2% | [6] 15.4%

COc1cc(OC)c2nc3ccccc3c(NCCC[N+](C)(C)[O-])c2c1[N+](=O)[O-]
inactive: [1] 7.65% | [2] -33.6% | [3] -12.9% | [4] -22.2% | [5] -14.2% | [6] -17.8%

COC(=O)Nn1cc(C(C(C)=O)C(C)=O)c(C(C)=O)c1C
inactive: [1] -6.9% | [2] -0.15% | [3] 7.9% | [4] -35.6% | [5] -0.05% | [6] 17.9%

CCCNC(=S)N/N=C/c1cccc(C)n1
inactive: [1] -23.3% | [2] -26.1% | [3] 2.15% | [4] 15.2% | [5] 24.2% | [6] -12%

CC(=O)c1ccc(OC(=O)Nc2ccc(C)cc2)cc1
inactive: [1] -2.25% | [2] 27.3% | [3] 17.8% | [4] -6.2% | [5] 26.5% | [6] 15.6%

CC1=NN(C(=O)CC(=O)Nc2cccc(Cl)c2)C(=O)C1N=Nc1ccc(C(=O)O)cc1 (stereo not drawn)
inactive: [1] -3.25% | [2] 1.35% | [3] 6.1% | [4] -25% | [5] -3.2% | [6] 6.55%

O=C1c2ccccc2C(=O)N1CCCO
inactive: [1] -4.55% | [2] -1.9% | [3] -15.4% | [4] -23.8% | [5] -17.7% | [6] 8.9%

COc1ccc2c(c1)C(=O)C1(C2)[C@H](c2ccccc2)C2C(=O)c3cc(OC)ccc3C2[C@H]1c1ccccc1 (stereo partly drawn)
inactive: [1] -20.4% | [2] -3% | [3] 11.9% | [4] -5.2% | [5] 21.1% | [6] 9.3%

COc1cc(C(=O)NO)c(Br)c(OC)c1OC
inactive: [1] -3.5% | [2] 9.5% | [3] -4.35% | [4] -5.6% | [5] -7.2% | [6] -3.7%

O=[N+]([O-])c1ccc(CC(Cl)c2ccccn2)cc1 (stereo not drawn)
inactive: [1] 18.9% | [2] 9.85% | [3] 19.1% | [4] -11.4% | [5] 22.2% | [6] 42.2%

O=S(=O)(O)CCCCO
inactive: [1] 4.4% | [2] -29.9% | [3] 0.9% | [4] 22.2% | [5] 6.15% | [6] 10.2%

O=NNc1ccnc(-c2cc(NN=O)ccn2)c1
inactive: [1] 22.2% | [2] 16.4% | [3] 6.3% | [4] -0.9% | [5] -12.5% | [6] 34%

CC(C)NC1(C#N)CCN(Cc2ccccc2)CC1
inactive: [1] -29.8% | [2] -45.1% | [3] -41.4% | [4] 10.2% | [5] -29.1% | [6] -37.5%

BrC1=NOC2c3cccc4cccc(c34)C12 (stereo not drawn)
inactive: [1] 2.4% | [2] 8.95% | [3] 19.6% | [4] 42% | [5] 34% | [6] 22.8%

COc1ccc(NC=O)c(C(O)CCNC(C)=O)c1 (stereo not drawn)
inactive: [1] -15.4% | [2] -10.1% | [3] -19.6% | [4] 0.45% | [5] -39.1% | [6] -34.5%

N#CC(Cc1ccccc1)C(=O)O (stereo not drawn)
inactive: [1] 2.05% | [2] 0.5% | [3] -5.35% | [4] 2% | [5] 1.4% | [6] 0.8%

CCCCC(CC)CSCCOC(C)OCCSCC(CC)CCCC (stereo not drawn)
inactive: [1] 34.3% | [2] 2.25% | [3] 25.6% | [4] 39.9% | [5] 6.6% | [6] 27.9%

c1ccc(CSc2ncnc3oc(-c4ccccc4)nc23)cc1
inactive: [1] 22.5% | [2] 17.2% | [3] 13.6% | [4] 11.2% | [5] 24% | [6] 16.4%

COc1ccc(C)cc1NC(=O)/C=C/c1ccccc1
inactive: [1] 1.6% | [2] -6.6% | [3] -6.5% | [4] 16.2% | [5] 30.8% | [6] -7.65%
